Test results from PubChem BioAssay (NCATS).
Unmarked numbers belong to inactive results. Inconclusive results are not listed. The list shows a part of the results. A call without a number means that no potency is given here. The source made the active and inactive calls. Unless noted, calls follow the shape of the dose curve; as a rule, active = well fitted curve in the direction sought with a large enough effect; inconclusive = small, poorly fitted or top-dose-only effect, or another doubt; inactive = no such curve, though single readings can be large; an effect the other way counts as inactive or inconclusive. Numbered stars: 1 amine (or outer) side, 2 acyl side, 3 side chain; on linkers, the order of the positions; unused ones are H or OH. Bridge positions count the residues as written; N and C are the ends. Square brackets hold non-standard residues; d marks the D form. Peptide text beside a SMILES is read from it. * marks the point of attachment. ξ: configuration not given here. ΔAla(Z-3-ureido) = NC(=O)N/C=C(\N)C(=O)O; X3 = NC1=NCCC(C(N[*:1])C(=O)[*:2])N1; ξβ3hOrn = NCCCC(N)CC(=O)*; Dap = NC[CH](N)C(=O)O

How the values were obtained:
[1] = target: Nuclear receptor subfamily 1 group I member 2 (Rattus norvegicus) (UniProt Q9R1A7); assay: qHTS assay for small molecule activators of the rat pregnane X receptor (rPXR) signaling pathway (AID 651751; call rule not given here); conditions: rPXR reporter cells, luciferase (One-Glo), 24 h
Chain of Nuclear receptor subfamily 1 group I member 2 (Rattus norvegicus) (Q9R1A7 whole entry, looked up): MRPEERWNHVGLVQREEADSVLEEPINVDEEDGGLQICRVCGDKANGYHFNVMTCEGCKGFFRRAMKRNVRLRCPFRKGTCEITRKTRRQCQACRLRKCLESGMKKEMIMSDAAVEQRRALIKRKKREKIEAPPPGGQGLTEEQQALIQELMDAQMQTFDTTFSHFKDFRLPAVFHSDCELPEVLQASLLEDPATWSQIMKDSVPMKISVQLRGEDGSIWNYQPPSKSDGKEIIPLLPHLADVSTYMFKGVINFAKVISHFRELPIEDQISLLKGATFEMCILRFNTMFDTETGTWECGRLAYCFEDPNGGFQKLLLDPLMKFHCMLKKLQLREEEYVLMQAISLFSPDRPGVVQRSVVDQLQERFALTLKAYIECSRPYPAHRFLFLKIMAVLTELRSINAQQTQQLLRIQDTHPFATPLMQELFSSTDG

[2] = S16 Schwann cell PMP22 intronic element firefly luciferase assay (AID 624032); also: nearly all actives have a fitted effect of over 30% in size; also: potency is read from the fitted curve at half-maximal effect
Outline: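 Rat S16 Schwann cells stably carrying a PMP22 intronic element-driven Fluc reporter were seeded overnight, then exposed to compounds for 24 h at 37 °C. Luminescence was normalized to PTC124 (positive control) and DMSO (0% activity).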

[3] = S16 Schwann cell PMP22 intronic element beta-lactamase assay (AID 624044; calls by dose curve; also: nearly all actives have a fitted effect of over 15% in size; also: potency is read from the fitted curve at half-maximal effect); conditions: S16 rat Schwann cells, PMP22 element beta-lactamase FRET, 24 h; ratio activity, negative = inhibition: at 38.3 µM (top of the series)
Outline: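 Beta-lactamase reporter under a PMP22 intronic regulatory element in stable S16 rat Schwann cells; 24 h compound exposure. 460 nm blue signal normalized between DMSO (0%) and potassium clavulanate, with 535 nm FRET tracking viability; curves classed by r2 and response.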

[4] = target: Luciferin 4-monooxygenase (Photinus pyralis) (UniProt P08659); assay: Biochemical firefly luciferase enzyme assay for NPC (AID 624030);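 also: purified P. pyralis luciferase at 10 nM with luciferin and ATP substrate; nearly all actives have a fitted effect of over 70% in size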
Chain of Luciferin 4-monooxygenase (Photinus pyralis) (P08659 whole entry, looked up): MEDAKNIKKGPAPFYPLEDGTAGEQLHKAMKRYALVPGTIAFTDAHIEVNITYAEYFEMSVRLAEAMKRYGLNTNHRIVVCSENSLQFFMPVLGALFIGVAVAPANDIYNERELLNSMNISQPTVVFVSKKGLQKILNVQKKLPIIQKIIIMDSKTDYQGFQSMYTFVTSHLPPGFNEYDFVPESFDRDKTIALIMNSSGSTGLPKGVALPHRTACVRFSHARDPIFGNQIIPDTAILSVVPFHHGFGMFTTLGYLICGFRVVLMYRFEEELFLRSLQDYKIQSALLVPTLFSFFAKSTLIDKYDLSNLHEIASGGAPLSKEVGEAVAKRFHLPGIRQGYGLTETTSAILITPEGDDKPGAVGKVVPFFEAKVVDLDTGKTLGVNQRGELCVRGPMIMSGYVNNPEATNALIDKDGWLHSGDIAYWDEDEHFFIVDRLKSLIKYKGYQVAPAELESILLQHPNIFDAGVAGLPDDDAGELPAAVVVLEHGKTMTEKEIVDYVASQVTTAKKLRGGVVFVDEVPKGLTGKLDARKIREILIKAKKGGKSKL
Outline: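 Counter-screen for direct inhibition of the luciferase enzyme by approved-drug library compounds, run at 10 nM enzyme in 50 mM Tris acetate (final). Luminescence was read within 5 min of enzyme-buffer addition and normalized to PTC124 versus DMSO (0%).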

[5] = qHTS Assay for Identifying Gametocytocidal Compounds (AID 743244); also: potency is read from the fitted curve at half-maximal effect; conditions: P. falciparum 3D7 stage III-V gametocytes, alamarBlue, 72 h; max response: hits give low values
Outline: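 In this qHTS viability screen, late-stage 3D7 gametocytes are incubated with compound for 72 h, then with alamarBlue for 24 h; reduced resorufin fluorescence marks killing.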

[6] = target: ATPase family AAA domain-containing protein 5 (Homo sapiens) (UniProt Q96QE3); assay: HTS assay for small molecules that inhibit ELG1-dependent DNA repair in human embryonic kidney (HEK293T) cells expressing luciferase-tagged ELG1: Hit Confirmation (AID 624248); conditions: HEK293T ELG1-luciferase levels, luminescence; cells co-treated with 5-fluorouridine; also: potency is read from the fitted curve at half-maximal effect; nearly all actives have a fitted effect of over 55% in size
Chain of ATPase family AAA domain-containing protein 5 (Homo sapiens) (Q96QE3 whole entry, looked up, the tested form may be a part): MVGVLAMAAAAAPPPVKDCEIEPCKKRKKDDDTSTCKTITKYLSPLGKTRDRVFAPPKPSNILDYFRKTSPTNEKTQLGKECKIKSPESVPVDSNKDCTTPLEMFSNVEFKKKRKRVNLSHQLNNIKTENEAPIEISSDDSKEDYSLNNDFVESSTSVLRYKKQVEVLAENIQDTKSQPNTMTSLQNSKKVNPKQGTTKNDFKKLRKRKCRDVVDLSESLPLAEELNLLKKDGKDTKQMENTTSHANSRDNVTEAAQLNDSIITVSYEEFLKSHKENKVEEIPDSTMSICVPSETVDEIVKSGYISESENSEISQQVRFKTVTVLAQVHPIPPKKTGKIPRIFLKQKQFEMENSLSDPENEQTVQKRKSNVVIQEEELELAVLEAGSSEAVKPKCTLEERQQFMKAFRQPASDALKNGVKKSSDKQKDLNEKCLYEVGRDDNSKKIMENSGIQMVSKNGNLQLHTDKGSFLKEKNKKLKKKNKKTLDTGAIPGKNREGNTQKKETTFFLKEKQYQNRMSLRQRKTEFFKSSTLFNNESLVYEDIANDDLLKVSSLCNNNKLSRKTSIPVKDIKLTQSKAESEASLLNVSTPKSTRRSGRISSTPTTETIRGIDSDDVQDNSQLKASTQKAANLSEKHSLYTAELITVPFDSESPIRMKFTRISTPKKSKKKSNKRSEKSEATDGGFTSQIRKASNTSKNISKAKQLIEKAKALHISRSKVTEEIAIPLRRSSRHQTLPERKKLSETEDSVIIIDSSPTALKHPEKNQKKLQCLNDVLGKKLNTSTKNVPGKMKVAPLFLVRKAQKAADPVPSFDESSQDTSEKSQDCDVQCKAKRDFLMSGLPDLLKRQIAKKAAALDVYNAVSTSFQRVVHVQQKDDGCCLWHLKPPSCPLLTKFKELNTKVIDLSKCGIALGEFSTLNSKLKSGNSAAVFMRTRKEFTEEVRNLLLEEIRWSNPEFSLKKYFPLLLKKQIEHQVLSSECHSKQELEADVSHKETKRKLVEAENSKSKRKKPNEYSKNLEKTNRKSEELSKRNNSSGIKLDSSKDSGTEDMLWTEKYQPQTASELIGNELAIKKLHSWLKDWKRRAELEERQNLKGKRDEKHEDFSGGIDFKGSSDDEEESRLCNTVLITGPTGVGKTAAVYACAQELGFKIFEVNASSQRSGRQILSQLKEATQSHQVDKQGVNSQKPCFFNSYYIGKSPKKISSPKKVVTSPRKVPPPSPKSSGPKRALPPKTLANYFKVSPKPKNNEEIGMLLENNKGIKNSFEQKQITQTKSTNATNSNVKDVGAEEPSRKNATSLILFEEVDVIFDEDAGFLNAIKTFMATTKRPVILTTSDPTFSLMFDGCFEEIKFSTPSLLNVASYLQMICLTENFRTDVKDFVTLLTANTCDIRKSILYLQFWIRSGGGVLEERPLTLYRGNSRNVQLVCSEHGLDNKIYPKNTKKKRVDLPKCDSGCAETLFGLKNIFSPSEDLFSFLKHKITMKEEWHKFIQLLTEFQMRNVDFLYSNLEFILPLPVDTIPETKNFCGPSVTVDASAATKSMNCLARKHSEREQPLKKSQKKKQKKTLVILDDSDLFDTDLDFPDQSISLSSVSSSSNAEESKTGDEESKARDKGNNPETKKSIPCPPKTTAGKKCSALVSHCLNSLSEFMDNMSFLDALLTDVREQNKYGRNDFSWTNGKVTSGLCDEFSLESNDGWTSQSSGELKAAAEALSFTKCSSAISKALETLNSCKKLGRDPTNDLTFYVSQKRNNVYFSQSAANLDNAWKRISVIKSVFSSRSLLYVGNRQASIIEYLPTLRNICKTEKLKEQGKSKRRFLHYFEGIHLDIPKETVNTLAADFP
Outline: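 Cells (2,000/well) received 5-Fluorouridine plus pin-transferred compound or DMSO and were incubated 16 hr at 37 °C, 5% CO2. Luciferase activity was read by ONE-Glo luminescence after 30 min at room temperature; inhibitors suppress the signal.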

[7] = target: ATPase family AAA domain-containing protein 5 (Homo sapiens) (UniProt Q96QE3); assay: qHTS screen for small molecules that inhibit ELG1-dependent DNA repair in human embryonic kidney (HEK293T) cells expressing luciferase-tagged ELG1: Hit Confirmation using MMS Stimulated ELG1 (AID 624249); conditions: HEK293T luciferase-tagged ELG1 level; also: potency is read from the fitted curve at half-maximal effect; nearly all actives have a fitted effect of over 60% in size
Outline: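 Reporter gene format: suppression of MMS-induced ELG1-luciferase signal in HEK293T cells. MMS is present at 10 µM final, compound incubation lasts 16 h, and detection is by Amplight luciferase reagent.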

[8] = qHTS screen for small molecules that inhibit ELG1-dependent DNA repair: Hit Confirmation with MMS Viability (AID 624251); conditions: Cell viability with MMS;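 also: potency is read from the fitted curve at half-maximal effect; viability read 16 h after compound addition; nearly all actives have a fitted effect of over 60% in size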
Outline: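 This confirmation step measures survival of ELG1-luciferase reporter HEK293T cells co-treated with test compounds and MMS at a final 10 µM, using CellTiter-Glo after a 16-hour incubation.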

[9] = target: Luciferin 4-monooxygenase (Photinus pyralis) (UniProt P08659); assay: qHTS screen for small molecules that inhibit ELG1-dependent DNA repair: Hit Confirmation in Biochemical Luciferin Assay (AID 624253)
Outline: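 Luminescence from purified firefly luciferase acting on its substrate reagent, with compounds pinned in before the enzyme, read by CCD imager; flags direct luciferase inhibitors.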

[10] = target: Tumor susceptibility gene 101 protein (Homo sapiens) (UniProt Q99816); assay: qHTS Assay for Iinhibitors of HIV-1 Budding by Blocking the Interaction of PTAP/TSG101: Hit Validation (AID 651600); also: nearly all actives have a fitted effect of over 70% in size; also: potency is read from the fitted curve at half-maximal effect
Chain of Tumor susceptibility gene 101 protein (Homo sapiens) (Q99816 whole entry, looked up, the tested form may be a part): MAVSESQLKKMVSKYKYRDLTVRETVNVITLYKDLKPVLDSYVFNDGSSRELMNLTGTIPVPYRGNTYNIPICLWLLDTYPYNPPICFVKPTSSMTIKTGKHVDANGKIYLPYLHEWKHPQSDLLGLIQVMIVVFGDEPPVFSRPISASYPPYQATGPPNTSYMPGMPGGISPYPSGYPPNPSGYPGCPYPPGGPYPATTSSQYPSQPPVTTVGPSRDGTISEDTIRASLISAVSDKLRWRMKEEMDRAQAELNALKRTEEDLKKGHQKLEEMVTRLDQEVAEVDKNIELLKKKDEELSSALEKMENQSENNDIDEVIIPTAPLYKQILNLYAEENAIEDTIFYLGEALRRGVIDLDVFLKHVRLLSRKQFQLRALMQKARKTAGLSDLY
Outline: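 Fluorescence polarization binding assay: Tsg101 binding domain (10 uM) mixed with compounds and FITC-labeled PTAP peptide (50 nM) in HEPES pH 7.5, 0.15 M NaCl, 0.01% Tween 20, EDTA, TCEP; 20 min at r.t.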

[11] = target: Cytochrome P450 3A4 (Homo sapiens) (UniProt P08684); assay: qHTS Assay for Activators of Cytochrome P450 3A4 (AID 885); also: nearly all actives have a fitted effect of over 65% in size
Chain of Cytochrome P450 3A4 (Homo sapiens) (P08684 whole entry, looked up): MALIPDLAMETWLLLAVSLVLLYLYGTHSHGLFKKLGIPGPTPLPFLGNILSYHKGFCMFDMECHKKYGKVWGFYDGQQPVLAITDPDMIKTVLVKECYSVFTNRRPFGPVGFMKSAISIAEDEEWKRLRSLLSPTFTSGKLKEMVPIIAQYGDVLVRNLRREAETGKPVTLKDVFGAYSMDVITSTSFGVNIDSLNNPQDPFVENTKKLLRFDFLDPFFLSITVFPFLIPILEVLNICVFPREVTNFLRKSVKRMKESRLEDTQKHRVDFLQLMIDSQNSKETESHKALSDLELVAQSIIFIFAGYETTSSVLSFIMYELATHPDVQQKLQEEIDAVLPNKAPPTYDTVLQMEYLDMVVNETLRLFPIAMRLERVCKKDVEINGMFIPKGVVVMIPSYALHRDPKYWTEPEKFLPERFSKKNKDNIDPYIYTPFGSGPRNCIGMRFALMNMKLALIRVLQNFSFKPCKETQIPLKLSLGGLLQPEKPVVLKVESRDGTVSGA
Outline: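 CYP3A4 activity: Luciferin-PPXE O-dealkylation, 25uM substrate, 200mM KPO4, RT throughout. Read-out is luciferase luminescence; higher values reflect activation.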

[12] = qHTS assay for small molecule agonists of the antioxidant response element (ARE) signaling pathway (AID 651741; active = well fitted activation curve with a large enough effect in the signal ratio; the % refers to the signal ratio; also: potency is read from the fitted curve at half-maximal effect)
Outline: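 Reporter: beta-lactamase under ARE, stably in HepG2. Exposure: 16 h, 37 C, compounds delivered in DMSO by pin tool after 5 h cell preincubation. Readout: FRET substrate fluorescence after 2 h at RT.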

Compound `CON=C(C(=O)OC)c1ccccc1CO/N=C(\C)c1cccc(C(F)(F)F)c1` has a max response [1] of -14.4%.

In the case of `NC(C(=O)O)[C@@H]1CC(Cl)=NO1` (stereo not given in full), the Potency [2] is reported as 2.56 µM (active) and the Potency [3] is reported as 19.9 µM (active).

In the case of `COc1ccc2c3c1OC1C(O)C=CC4[C@@H](C2)N(C)CC[C@]314` (stereo not given in full), the Potency [4] is reported as “inactive”.

In the case of `COc1cc(-c2ccc(-[n+]3nc(-c4ccccc4)nn3-c3ccc([N+](=O)[O-])cc3)c(OC)c2)ccc1-[n+]1nc(-c2ccccc2)nn1-c1ccc([N+](=O)[O-])cc1`, the Potency [2] is reported as 14.4 µM (active), the Potency [3] is reported as 25.1 µM (active) and the Potency [5] is reported as 5.62 µM (active).

With `O=C1[O][Sb-]23[O]C(=O)C([O]2)C2[O][Sb-]4([O]C(=O)C([O]4)C1[O]3)[O]C2=O` the Potency [4] was “inactive”.

For `C=CCC1(O)CCC2C3CCC4=CC(=O)CCC4=C3C=CC21C` (stereo not given), the Potency [4] was “inactive”.

For `CC(=O)NC1[C@H]([C@H](O)[C@H](O)CO)OC(C(=O)O)=C[C@H]1N=C(N)N` (stereo not given in full), the Potency [2] was “inactive”.

For `C[C@@H]1C[C@H]2CC[C@H](O2)[C@H](C)C(=O)O[C@@H](C)C[C@@H]2CC[C@@H](O2)[C@@H](C)C(=O)O[C@H](C)C[C@H]2CC[C@H](O2)[C@H](C)C(=O)O[C@@H](C)C[C@@H]2CC[C@@H](O2)[C@@H](C)C(=O)O1`, the Potency [6] was 14.1 µM (active), the Potency [7] was 0.0889 µM (active) and the Potency [8] was 0.0997 µM (active). The outcome [9] was “inactive”.

For `CCC1CC2CC3c4[nH]c5ccc(OC)cc5c4CCN(C2)C13` (stereo not given), the Potency [4] was “inactive”.

For `COc1ccc(N2C(=O)NC(=O)/C(=C\c3cn(C)c4ccccc34)C2=O)cc1`, the Potency [10] was “inactive”.

In the case of `C[n+]1c2cc(N)ccc2cc2ccc(N)cc21`, the Potency [2] is reported as 1.81 µM (active).

With `CNC[C@H](O)c1ccc(OC(=O)C(C)(C)C)c(OC(=O)C(C)(C)C)c1` the Potency [11] was “inactive” and the Potency [2] was 0.0098 µM (active).

In the case of `C[C@H](CCCC(C)(C)O)[C@H]1CC[C@H]2[C@@H]3CC=C4C[C@@H](O)CC[C@]4(C)[C@H]3CC[C@]12C`, the Potency [3] is reported as “inactive”.

In the case of `NCCCC(N)CC(=O)NCC1NC(=O)C(CO)NC(=O)C(N)CNC(=O)C(C2CCN=C(N)N2)NC(=O)/C(=C/NC(N)=O)NC1=O` (stereo not drawn) (H-[Dap]S[Dap](ξβ3hOrn)[ΔAla(Z-3-ureido)][X3]; lactam 1-C; configuration not given here), the Potency [2] is reported as “inactive”.

For `CC(=O)Oc1ccc2c3c1OC1C(OC(C)=O)C=CC4[C@@H](C2)N(C)CC[C@]314` (stereo not given in full), the Potency [4] was “inactive”.

With `CN1Cc2c(c(C#N)c(N)n(C)c2=S)CC1(C)C` the Potency [10] was 32.6 µM (active).

With `N#CCN1CCN(c2ccc(C(F)(F)F)cc2)CC1` the Potency [10] was “inactive”.

In the case of `CC(C)C[C@H]1C(=O)N2CCC[C@H]2[C@]2(O)O[C@](NC(=O)[C@@H]3C=C4c5cccc6[nH]cc(c56)C[C@H]4N(C)C3)(C(C)C)C(=O)N12`, the Potency [10] is reported as “inactive”.

In the case of `CC1(Cn2ccnn2)[C@H](C(=O)O)N2C(=O)C[C@H]2S1(=O)=O` (stereo not given in full), the Potency [3] is reported as 12.6 µM (active).

With `Cc1cc(N2CCCC2)ccc1C=C(C#N)C#N` the Potency [10] was “inactive”.

For `CCCCCCCCCCCCCCCCCC[N+](C)(C)CCC[Si](OC)(OC)OC`, the Potency [2] was 0.572 µM (active).

With `Clc1ccc([C@H]2CC3CCC2N3)cn1` (stereo not given in full) the Potency [4] was “inactive”.

With `CO` the Potency [12] was 42.2 µM (active).
